Most compounds without a hit are left out; they make up all but 3.2% or so of the library.
FAS-TE inh: FAS thioesterase domain inhibitors, primary screen, biochemical, fluorescence intensity, uHTS. Fatty acid synthase (Homo sapiens), P49327. inhibition, % at 15 µM. recombinant FAS-TE, OMFH fluorogenic substrate, fluorescence endpoint. actives 0.67% (n = 360,000);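 active means compounds whose normalised, plate-corrected inhibition of enzyme fluorescence in the single-dose primary screen is 50% or more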
CRFR2-BP ag: agonists of CRF-BP/CRF-R2 complex, primary screen, cell-based, HEK293, calcium dye fluorescence, uHTS; CRF-binding protein / CRF receptor 2 complex (human); activation, % at 13.2 µM; calcium dye fluorescence (FLIPR); percent of saturating CRF peptide response; actives 0.46% (n = 350,000);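 active means activation of at least 50%, plus an integration ratio under a set limit after plate pattern correction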
CRFBP-R2 block: antagonists of CRF-BP/CRF-R2 complex, primary screen, cell-based, HEK293, calcium dye fluorescence, uHTS; inhibition, % at 11.8 µM; actives 0.59% (n = 350,000); CRF-induced calcium fluorescence; AID 588475, 2011;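 active means inhibition of the ligand-induced calcium signal above about 50% at the single tested concentration, limit read from the data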
H9c2 protect: cardioprotection against H2O2-induced cell death, primary screen, uHTS, H9c2 cells, ATPLite luminescence | H9c2 cardiomyocytes, H2O2 injury protection, 2 h | protection from H2O2 cell death, % at 20 µM | actives 0.63% (n = 360,000) | AID 588492, 2011;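 active means compounds giving at least 50% protection of heart cells from peroxide-induced death in the single-dose screen, raw or plate-pattern-corrected value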
PfGluPho inh: PfG6PD enzyme inhibitors, primary screen, biochemical, fluorescence intensity, uHTS; glucose-6-phosphate dehydrogenase-6-phosphogluconolactonase (Plasmodium falciparum 3D7); PfGluPho enzyme, NADPH resazurin-diaphorase fluorescence; inhibition, % at 20 µM; actives 0.78% (n = 350,000); AID 504690, 2011;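 active means inhibition reaching at least a set limit at 20 µM in the primary screen, cut at about 59% in these data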
aDG glyco act: activators of alpha-DG glycosylation, primary screen, uHTS, Pro5-aDG cells, AlphaScreen | alpha-DG glycosylation AlphaScreen (IIH6); 0% Pro5, 100% B10-LARGE cell signal | activation, % at 10 µM | actives 0.22% (n = 360,000) | AID 624168, 2012;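 active means activation of at least 8% versus controls, or a plate z-score of at least 8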;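 further: Pro5 are CHO cells carrying HIG-tagged alpha-DG that lacks glycosylation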
Of the large screens only hits and unclear results are named; the others gave an inactive call.

OCCN1CCN(c2ncnc3sc4c(c23)CCCC4)CC1	none
Cc1ccc(N2C(=O)c3ccccc3NC2c2ccccc2O)cc1 (stereo unspecified)	none
CCCCOC1CC(c2ccc(OCc3ccc(OC)cc3)c(OC)c2)N(C)O1 (stereo unspecified)	CRFBP-R2 block 89
O=C1S/C(=C\c2ccc(N3CCOCC3)o2)C(=O)N1Cc1ccc(F)cc1	PfGluPho inh 60
CCCn1nc([N+](=O)[O-])c(C(C#N)c2nc3ccccc3s2)c(Cl)c1=O (stereo unspecified)	CRFBP-R2 block 68.5
C=CCn1c(O)c(C(CC)=NCCN2CCOCC2)c(=O)[nH]c1=O	none
O=P(c1ccccc1)(c1ccccc1)c1cc(S(=O)(=O)O)ccc1O	CRFR2-BP ag 115
O=C(Cn1cnc2ccccc2c1=O)c1ccc(OC(F)F)cc1	none
CC1=Nc2ccccc2/C1=C\c1nc(-c2ccccc2)oc1O	none
CC(=O)NCc1ccc(C(=O)O)cc1	CRFBP-R2 block 86.0
Cc1cc(C)cc(C(=O)Nc2cccnc2Cl)c1	CRFBP-R2 block 68.0
OC(c1ccccc1)(c1nc(-c2ccc3c(c2)OCO3)cs1)C(F)(F)F (stereo unspecified)	none (no result: CRFR2-BP ag, CRFBP-R2 block, PfGluPho inh)
Cc1cc(N2CCOCC2)nc(N)n1	CRFR2-BP ag 164.3
COc1cc(C)c(COc2ncnc3ccccc23)cc1OC	none
O=C(O)c1ccc(NC2=C(Cl)C(=O)c3ccccc3C2=O)cc1	CRFBP-R2 block 101
Cc1cc(C)c2nc(NC(=O)c3ccc4c(=O)n5c(nc4c3)CCCCC5)sc2c1	CRFBP-R2 block 59
C1=C(c2ccccc2)Nc2ncnn2C1c1ccccc1 (stereo unspecified)	none
COc1cccc2c1C(=O)c1c(O)c3c(c(O)c1C2=O)C[C@@](O)(C(C)=O)C[C@@H]3O[C@H]1C[C@H](N)[C@H](O)[C@H](C)O1	CRFR2-BP ag 83
CCCCn1c2nc3ccccc3nc2c2c(=O)n(CCC)cnc21	none
Fc1cccc(NC(=S)NCc2ccc(Cl)cc2)c1	CRFBP-R2 block 53.9
COc1cc(/C=N/N2CCN(C3c4ccccc4-c4ccccc43)CC2)cc(OC)c1OC	none
COc1ccc(N2C(=O)CSC23C(=O)N2c4c(cccc43)C(C)=CC2(C)C)cc1 (stereo unspecified)	CRFBP-R2 block 84.0
CCNc1nc(NCC)nc(N/N=C/c2ccc(Br)cc2)n1	none
Oc1ccc(/C=N/Nc2nccnc2Cl)c(O)c1	H9c2 protect 52
C=CCN(c1ccccc1)S(=O)(=O)c1cccc(C(=O)O)c1	CRFBP-R2 block 97.9
C=CCOc1ccc(C(=O)CC)cc1OC	none
Cc1cc(C(=O)CN2C(=O)NC(C)(CC(C)C)C2=O)c(C)n1-c1ccc2c(c1)OCO2 (stereo unspecified)	CRFBP-R2 block 80.4
CC1=C(C(=O)Nc2ccccc2C(F)(F)F)C(c2sccc2C)NC(=S)N1 (stereo unspecified)	none
COc1ccc(Nc2nc(NN)nc(Nc3ccc(OC)cc3)n2)cc1	none
Cc1ccc(C)c2sc(NC(=O)c3ccc(N4C(=O)CCC4=O)cc3)nc12	CRFR2-BP ag 116
CC(C)c1ccc(NC(=O)COC(=O)c2nn(C)c(=O)c3ccccc23)cc1	none
CCOC(=O)C1(C)CCN1C(=O)c1ccco1 (stereo unspecified)	none (no result: CRFR2-BP ag, CRFBP-R2 block, PfGluPho inh)
CCOc1ccc(-n2c(SCc3cc(=O)oc4cc(C)ccc34)nnc2-c2cccnc2)cc1	none
COc1ccc(Br)cc1/C=N/NC(=O)CN1CCN(Cc2ccccc2)CC1	none
Cc1sc2ncnc(SCC(=O)c3ccc4c(c3)OCCO4)c2c1-c1ccccc1	none
COc1cc(C2C=C(c3cccs3)Nc3ncnn32)cc(OC)c1OC (stereo unspecified)	CRFR2-BP ag 220.8
c1ccc(Oc2cccc(OCCCCSc3ncccn3)c2)cc1	CRFR2-BP ag 51
Nc1nc(Cl)cc(N2CCOCC2)n1	none
Cn1c(SCC(=O)NCCc2ccccc2)ncc(C(=O)Nc2ccc(F)cc2)c1=O	none
N[C@@H](Cc1ccc(O)c(O)c1)C(=O)O	none
CNc1nc(Cl)nc(Nc2ccccc2)n1	CRFBP-R2 block 103
Oc1ccc(N2CCN(c3ncnc4sc5c(c34)CCC5)CC2)cc1	PfGluPho inh 62.3
O=C1/C(=C/c2ccc(N3CCOCC3)o2)SC(=Nc2ccccc2)N1CCc1c[nH]c2ccccc12	PfGluPho inh 77
Cc1ccccc1NC(=O)CSCc1cc(=O)n2ccsc2n1	none
Fc1ccc(Br)cc1C1C=C(c2ccc(Br)cc2)Nc2ncnn21 (stereo unspecified)	CRFR2-BP ag 102
O=c1cc(C(F)(F)F)[nH]c2c(C(F)(F)F)cccc12	CRFR2-BP ag 54.3
O=C(Nc1cc(Br)c(O)c(Br)c1)c1cccc(NC(=O)c2ccco2)c1	none
O=C1N/C(=C/c2ccc(N3CCCC3)cc2)C(=O)N1c1ccccc1	none
CN(CCO)c1ccc(C=NNc2ccc([N+](=O)[O-])cc2S(=O)(=O)Nc2ccccc2C(=O)O)cc1	none
O=Nc1nc2ncccn2c1-c1ccccc1	CRFBP-R2 block 58.2
Cc1ccc(-c2n[nH]c(=O)c3ccccc23)cc1S(=O)(=O)Nc1ccccc1	H9c2 protect 83.2
COc1ccc2[nH]c3c(c2c1)CCN1C(=O)C(CC(=O)NCc2ccc(OC)c(OC)c2)C[C@H](C(=O)N2CCOCC2)[C@@]31CCC1CCCC1 (stereo partly specified)	none
COc1ccc(-n2cc(-c3ccccc3)c3c(NCCCN4CCOCC4)ncnc32)cc1	none
COc1cc(/C=C/C(=O)OCC(=O)N2c3ccccc3NC(=O)C2(C)C)cc(OC)c1OC	H9c2 protect 76
COc1ccc(CNC(=O)CCc2nc3cc(S(=O)(=O)N(C)C)ccc3n2C)cc1OC	CRFBP-R2 block 64
CCC1CC(C(=O)Nc2ccccc2)C(=O)O1 (stereo unspecified)	none
Cc1cc(-n2c(C)cc(C(=O)CSc3nc4ccccc4c(=O)n3Cc3ccco3)c2C)no1	CRFR2-BP ag 68
O=C(CCc1nnc2ccc(NCc3ccco3)nn12)N1CCN(c2ccccc2F)CC1	CRFBP-R2 block 52
Cc1ccc(NC(=O)NNC(=O)c2snnc2C)cc1	none
COc1ccccc1NS(=O)(=O)c1cc(NC(=O)c2ccc(Cl)nc2)ccc1Cl	none

Compound activity from PubChem.
